# The sample as a whole holds a higher share of the strongest signals than the screen did.
# Tests used:
# Assay in all cases: glycan array binding signal (z-score within array); higher = stronger binding
# Conditions in all cases: glycan notation: IUPAC condensed, linker removed
# [1] = molecular target: Gal(b1-4)GlcNAc(b1-3)Gal(b1-4)GlcNAc(b1-3)Gal(b1-4)GlcNAc(b1-2)Man(a1-3)[Gal(b1-4)GlcNAc(b1-3)Gal(b1-4)GlcNAc(b1-3)Gal(b1-4)GlcNAc(b1-2)Man(a1-6)]Man(b1-4)GlcNAc(b1-4)GlcNAc
# Outline: (§1)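 Arrays were curated from the Consortium for Functional Glycomics database, 3228 in total, and kept only where the protein sequence was available. Binding is expressed as a within-array Z-score. This score was averaged across arrays of the same protein sequence at different concentrations or buffers and across linkers, and negative values can be read as non-binding.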
# [2] = molecular target: Gal(b1-4)GlcNAc(b1-3)Gal(b1-4)GlcNAc(b1-3)Gal(b1-4)GlcNAc(b1-3)Gal(b1-4)GlcNAc(b1-2)Man(a1-3)[Gal(b1-4)GlcNAc(b1-3)Gal(b1-4)GlcNAc(b1-3)Gal(b1-4)GlcNAc(b1-3)Gal(b1-4)GlcNAc(b1-2)Man(a1-6)]Man(b1-4)GlcNAc(b1-4)GlcNAc
# Outline: as §1
# [3] = molecular target: Gal(b1-4)GlcNAc(b1-3)Gal(b1-4)GlcNAc(b1-3)Gal(b1-4)GlcNAc(b1-3)Gal(b1-4)GlcNAc(b1-3)Gal(b1-4)GlcNAc(b1-2)Man(a1-3)[Gal(b1-4)GlcNAc(b1-3)Gal(b1-4)GlcNAc(b1-3)Gal(b1-4)GlcNAc(b1-3)Gal(b1-4)GlcNAc(b1-3)Gal(b1-4)GlcNAc(b1-2)Man(a1-6)]Man(b1-4)GlcNAc(b1-4)GlcNAc
# Outline: as §1
# [4] = molecular target: Gal6P(b1-4)GlcNAc
# Outline: as §1
# [5] = molecular target: GalNAc(b1-3)Gal(a1-4)Gal(b1-4)GlcNAc(b1-3)Gal(b1-4)Glc
# Outline: as §1
# [6] = molecular target: GalNAc(b1-3)Gal(a1-6)Gal(b1-4)Glc
# Outline: as §1
# [7] = molecular target: GalNAc(b1-3)GalNAc
# Outline: as §1
# [8] = molecular target: GalNAc3S(b1-4)[Fuc(a1-3)]GlcNAc
# Outline: as §1
# [9] = molecular target: Glc(b1-6)Glc
# Outline: as §1
# [10] = molecular target: GlcNAc(a1-4)Gal(b1-3)GlcNAc
# Outline: as §1
# [11] = molecular target: GlcNAc(a1-4)Gal(b1-4)GlcNAc(b1-3)Gal(b1-4)[Fuc(a1-3)]GlcNAc(b1-3)Gal(b1-4)[Fuc(a1-3)]GlcNAc
# Outline: as §1
# [12] = molecular target: GlcNAc(b1-3)Gal(b1-4)GlcNAc(b1-3)Gal(b1-4)GlcNAc(b1-2)Man(a1-3)[GlcNAc(b1-3)Gal(b1-4)GlcNAc(b1-3)Gal(b1-4)GlcNAc(b1-2)Man(a1-6)]Man(b1-4)GlcNAc(b1-4)GlcNAc
# Outline: as §1
# [13] = molecular target: GlcNAc(b1-3)Gal(b1-4)GlcNAc(b1-3)Gal(b1-4)GlcNAc(b1-3)Gal(b1-4)GlcNAc(b1-2)[GlcNAc(b1-3)Gal(b1-4)GlcNAc(b1-3)Gal(b1-4)GlcNAc(b1-3)Gal(b1-4)GlcNAc(b1-6)]Man(a1-6)[GlcNAc(b1-3)Gal(b1-4)GlcNAc(b1-3)Gal(b1-4)GlcNAc(b1-3)Gal(b1-4)GlcNAc(b1-2)Man(a1-3)]Man(b1-4)GlcNAc(b1-4)[Fuc(a1-6)]GlcNAc
# Outline: as §1
# [14] = molecular target: GlcNAc(b1-3)Gal(b1-4)GlcNAc(b1-6)[Gal(b1-3)]GalNAc
# Outline: as §1
# [15] = molecular target: GlcNAc(b1-4)GlcNAc(b1-4)GlcNAc(b1-4)GlcNAc(b1-4)GlcNAc
# Outline: as §1
# [16] = molecular target: Kdn(a2-3)Gal(b1-3)GlcNAc
# Outline: as §1
# [17] = molecular target: Man(a1-2)Man(a1-2)Man(a1-3)Man
# Outline: as §1
# [18] = molecular target: Man(a1-2)Man(a1-3)[Man(a1-6)]Man(a1-6)[Man(a1-2)Man(a1-3)]Man(b1-4)GlcNAc(b1-4)GlcNAc
# Outline: as §1
# [19] = molecular target: Man(a1-2)Man(a1-6)[Man(a1-3)]Man(a1-6)[Man(a1-2)Man(a1-2)Man(a1-3)]Man(b1-4)GlcNAc(b1-4)GlcNAc
# Outline: as §1
# [20] = molecular target: Neu5Ac(a2-3)Gal(b1-3)GlcNAc(b1-2)Man
# Outline: as §1
# [21] = molecular target: Neu5Ac(a2-3)Gal(b1-3)GlcNAc(b1-6)GalNAc
# Outline: as §1
# [22] = molecular target: Neu5Ac(a2-3)Gal(b1-4)GlcNAc(b1-3)Gal(b1-4)GlcNAc(b1-3)Gal(b1-4)GlcNAc(b1-2)Man(a1-3)[Neu5Ac(a2-3)Gal(b1-4)GlcNAc(b1-3)Gal(b1-4)GlcNAc(b1-3)Gal(b1-4)GlcNAc(b1-2)Man(a1-6)]GalNAc
# Outline: as §1
# [23] = molecular target: Neu5Ac(a2-3)Gal(b1-4)GlcNAc6S
# Outline: as §1
# [24] = molecular target: Neu5Ac(a2-3)Gal(b1-4)[Fuc(a1-3)]GlcNAc(b1-3)GalNAc
# Outline: as §1
# [25] = molecular target: Neu5Ac(a2-8)Neu5Ac
# Outline: as §1
# [26] = molecular target: Neu5Ac(a2-8)Neu5Gc(a2-3)Gal(b1-4)GlcNAc
# Outline: as §1
# [27] = molecular target: Neu5Gc(a2-6)GalNAc
# Outline: as §1
binder,measurement,setting,value
PX14375C-bth-509-28-509 (Bacteroides thetaiotaomicron) (protein) RSPQGQFTEDDNPNALVNGKIYNVYTMMRSFDITAGTPAIAIHYLRSEDSEKGSIPSDGSDVAEMYDDFLYTPTNGLLGSYWGKNYAIIYQCNDILDAIAEKETAGQTETEDIINKGEASFFRAYCYFNLVRAFGEVPLVTYKINDASEANIPKTTADKIYEQIDTDLKTAEESLPETWSTEYTGRLTWGAARSLHARTYMMRSDWDNMYKASTDVINKGLYNLKTPYNEIFTDDGENSGGSIFELQCTATAALPQSDVIGSQFCEVQGVRGAGQWDLGWGWHMATQLMADAYETGDPRKNATLLYFRKTDDEPITPENTNEPYGESPISPAMGAYFNKKAYTDPALRKEYTNKGFWVNIRLIRYSDVVLMAAEAANEKNIPGEAVDYLEMVRARARGTNTNILPKITTNDQGELREAIRHERRVELGLEPDRFYDLVRWGIASEVLHAAGKVNYQDKNALLPLPQSEIDKSKGVLVQNPDY,glycan array binding signal (z-score),[1],0.774
same,glycan array binding signal (z-score),[2],0.053
same,glycan array binding signal (z-score),[3],3.46
same,glycan array binding signal (z-score),[4],-0.343
same,glycan array binding signal (z-score),[5],0.244
same,glycan array binding signal (z-score),[6],-0.426
same,glycan array binding signal (z-score),[7],1.2
same,glycan array binding signal (z-score),[8],-0.31
same,glycan array binding signal (z-score),[9],-0.146
same,glycan array binding signal (z-score),[10],-0.442
same,glycan array binding signal (z-score),[11],-0.057
same,glycan array binding signal (z-score),[12],3.19
same,glycan array binding signal (z-score),[13],-0.11
same,glycan array binding signal (z-score),[14],-0.076
same,glycan array binding signal (z-score),[15],0.127
same,glycan array binding signal (z-score),[16],0.209
same,glycan array binding signal (z-score),[17],-0.321
same,glycan array binding signal (z-score),[18],-0.274
same,glycan array binding signal (z-score),[19],-0.383
same,glycan array binding signal (z-score),[20],-0.329
same,glycan array binding signal (z-score),[21],3.9
same,glycan array binding signal (z-score),[22],5.44
same,glycan array binding signal (z-score),[23],-0.321
same,glycan array binding signal (z-score),[24],-0.014
same,glycan array binding signal (z-score),[25],4.99
same,glycan array binding signal (z-score),[26],5.56
same,glycan array binding signal (z-score),[27],-0.21

# — the supplement of paper PMC8728848
